17 molecules from PubChem BioAssay (EPA / NIEHS) can be followed below.

Several values for one entry are separate records, joined by “and”; a condition that tells them apart may be missing. Equal entries are not always repeated. Activity calls are given as the source filed them. How the source made its calls: active means hit-call score of the fitted dose curve at least 0.9, where 1 is the maximum; inactive means score below 0.9.

For assay [1], the target named is Paired box protein Pax-6 (Homo sapiens) (UniProt P26367). The assay can be described thus: ATG_Pax6_CIS: Attagene CIS-FACTORIAL HepG2 Assay for human Paired Box 6 (PAX6) (AID 2282956). As to conditions: HepG2 CIS-FACTORIAL PAX6 reporter transcription, RNA readout; actives raise or lower the signal. In short, it runs like this:
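Readout: reporter transcript fluorescence after RT-PCR and capillary electrophoresis. Cells: HepG2, transiently transfected with cis-regulated MRTUs. Exposure 24 h. Gain or loss of signal fitted bidirectionally relative to DMSO.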

Assay [2] can be described thus: ATG_PXRE_CIS: Attagene CIS-FACTORIAL HepG2 Assay for human Pregnane X Receptor Element (PXRE) (AID 2282957). As to conditions: HepG2 Attagene CIS-FACTORIAL PXRE reporter, mRNA; actives raise or lower the signal. The method, boiled down:
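Read-out: fluorescence of reporter-specific RT-PCR products resolved by capillary electrophoresis, fitted bidirectionally relative to DMSO. Human HepG2 liver cells carried transfected cis-promoter reporter units and were exposed to chemicals for 24 h.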

Assay [3] in a line: ATG_RORE_CIS: Attagene CIS-FACTORIAL HepG2 Assay for human RAR-related Orphan Receptor Element (RORE) (AID 2282959). The following applies: HepG2 Attagene cis-factorial RORE reporter, mRNA; actives raise or lower the signal. In short, it runs like this:
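A 24-hour exposure of transfected HepG2 hepatoma cells precedes RNA isolation and reporter RT-PCR. Labeled products are digested with HpaI and resolved by capillary electrophoresis, with gain or loss of signal scored relative to DMSO.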

Assay [4] in a line: ATG_Sox_CIS: Attagene CIS-FACTORIAL HepG2 Assay for human SRY-box transcription factor (SOX) (AID 2282960). As to conditions: HepG2 Attagene cis-factorial SOX reporter, mRNA; actives raise or lower the signal. In short, it runs like this: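 HepG2, cis reporter units, 24 h exposure. Reporter mRNA: RT-PCR → FAM labelling → HpaI → CE fluorescence. Bidirectional fit vs DMSO.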
The target in assay [5] is Transcription factor Sp1 (Homo sapiens) (UniProt P08047). Kind of assay: ATG_Sp1_CIS: Attagene CIS-FACTORIAL HepG2 Assay for human Specificity Protein 1 (Sp1) (AID 2282961). The following applies: HepG2 Sp1 cis-reporter transcription, actives raise or lower the signal. In short, it runs like this:
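Liver-derived HepG2 cells, cis-element reporter library, 24 h treatment; RNA isolated, cDNA amplified with reporter-specific primers, FAM-labeled fragments sized on capillary analyzer. DMSO baseline, bidirectional curve fit.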

Assay [6] is described as follows: ATG_SREBP_CIS: Attagene CIS-FACTORIAL HepG2 Assay for human Sterol Regulatory Element Binding (SREBP) (AID 2282962). As to conditions: HepG2 Attagene cis-factorial SREBP reporter, mRNA; actives raise or lower the signal. The method, boiled down:
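Readout: fluorescent reporter-transcript peaks resolved by capillary electrophoresis after RT-PCR. Cells were human HepG2 carrying transfected cis-promoter reporter constructs, dosed for 24 h. Gain or loss of signal was fitted against DMSO controls.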

Assay [7] deals with Signal transducer and activator of transcription 3 (Homo sapiens) (UniProt P40763). Kind of assay: ATG_STAT3_CIS: Attagene CIS-FACTORIAL HepG2 Assay for human Signal Transducer and Activator of Transcription 3 (STAT3) (AID 2282963). As to conditions: HepG2, Attagene cis-factorial STAT3 reporter transcription; actives raise or lower the signal. In short, it runs like this:
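Fluorescence intensity of 6-FAM-labelled reporter fragments, separated by capillary electrophoresis after RT-PCR, gave the signal. Cells were HepG2 transfected with cis-element reporter units and treated 24 h; fitting was bidirectional relative to DMSO.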

Assay [8] in a line: ATG_TA_CIS: Attagene CIS-FACTORIAL HepG2 Assay for human TA Basal Promoter (AID 2282964). The following applies: HepG2 Attagene CIS-factorial TA basal promoter reporter; actives raise or lower the signal. The method, boiled down: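 Transfected HepG2, 24 h compound exposure; RNA → RT-PCR → FAM primer extension → HpaI cut → CE fluorescence. Gain/loss-of-signal fitted against DMSO negative control. Background-control readout.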

Assay [9] is described as follows: ATG_TCF_b_cat_CIS: Attagene CIS-FACTORIAL HepG2 Assay for human T-Cell-Factor with beta-catenin (TCF/b-cat) (AID 2282965). The following applies: HepG2 TCF/beta-catenin cis-reporter transcription, actives raise or lower the signal. In short, it runs like this:
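HepG2 cells transiently transfected with cis-promoter-driven multiplexed reporter units; reporter mRNA measured 24 h after dosing by RT-PCR, FAM labelling, HpaI digestion and capillary electrophoresis. Bidirectional fitting relative to DMSO baseline.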

The nature of assay [10]: ATG_PPRE_CIS: Attagene CIS-FACTORIAL HepG2 Assay for human Peroxisome Proliferator-activated Response Element (PPRE) (AID 2282958). As to conditions: HepG2 PPRE cis-element reporter, Attagene transcription factor profiling; actives raise or lower the signal. The method, boiled down:
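PPRE activity in HepG2: transient cis-reporter transfection, 24 h compound incubation, reporter mRNA by RT-PCR and CE fluorescence; gain/loss fitted against DMSO.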

Chain of Paired box protein Pax-6 (Homo sapiens) (P26367 whole entry, looked up): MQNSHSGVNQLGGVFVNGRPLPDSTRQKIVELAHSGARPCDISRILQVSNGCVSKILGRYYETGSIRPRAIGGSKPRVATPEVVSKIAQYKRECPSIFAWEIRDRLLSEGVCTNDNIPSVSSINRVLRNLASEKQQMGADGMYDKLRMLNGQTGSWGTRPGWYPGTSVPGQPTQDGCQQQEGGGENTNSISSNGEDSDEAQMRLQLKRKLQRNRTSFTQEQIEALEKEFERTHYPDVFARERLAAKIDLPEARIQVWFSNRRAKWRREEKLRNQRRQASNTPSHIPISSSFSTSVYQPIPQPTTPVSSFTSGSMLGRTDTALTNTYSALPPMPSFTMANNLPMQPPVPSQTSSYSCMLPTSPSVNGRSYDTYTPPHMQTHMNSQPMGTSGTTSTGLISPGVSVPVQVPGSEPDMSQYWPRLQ
Chain of Signal transducer and activator of transcription 3 (Homo sapiens) (P40763 whole entry, looked up, the tested form may be a part): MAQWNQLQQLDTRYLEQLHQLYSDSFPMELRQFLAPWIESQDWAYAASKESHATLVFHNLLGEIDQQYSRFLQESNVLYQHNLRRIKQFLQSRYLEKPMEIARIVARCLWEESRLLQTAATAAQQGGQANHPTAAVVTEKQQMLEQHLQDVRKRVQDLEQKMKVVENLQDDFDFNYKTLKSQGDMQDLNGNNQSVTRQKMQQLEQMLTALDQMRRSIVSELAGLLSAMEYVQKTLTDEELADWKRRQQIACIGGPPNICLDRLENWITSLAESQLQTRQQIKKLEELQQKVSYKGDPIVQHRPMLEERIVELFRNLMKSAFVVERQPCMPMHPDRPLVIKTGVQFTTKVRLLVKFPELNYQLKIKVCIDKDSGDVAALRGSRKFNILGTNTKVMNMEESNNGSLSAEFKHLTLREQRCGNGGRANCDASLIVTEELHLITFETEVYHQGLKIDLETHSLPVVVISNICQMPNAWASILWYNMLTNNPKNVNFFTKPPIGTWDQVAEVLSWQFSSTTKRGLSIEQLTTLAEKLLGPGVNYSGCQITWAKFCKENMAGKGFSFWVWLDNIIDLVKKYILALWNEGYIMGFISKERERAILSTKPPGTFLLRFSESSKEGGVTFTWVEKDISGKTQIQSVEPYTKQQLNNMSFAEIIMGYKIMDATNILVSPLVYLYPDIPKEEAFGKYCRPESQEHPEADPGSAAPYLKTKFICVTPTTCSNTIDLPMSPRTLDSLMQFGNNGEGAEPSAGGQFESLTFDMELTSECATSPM
Chain of Transcription factor Sp1 (Homo sapiens) (P08047 whole entry, looked up, the tested form may be a part): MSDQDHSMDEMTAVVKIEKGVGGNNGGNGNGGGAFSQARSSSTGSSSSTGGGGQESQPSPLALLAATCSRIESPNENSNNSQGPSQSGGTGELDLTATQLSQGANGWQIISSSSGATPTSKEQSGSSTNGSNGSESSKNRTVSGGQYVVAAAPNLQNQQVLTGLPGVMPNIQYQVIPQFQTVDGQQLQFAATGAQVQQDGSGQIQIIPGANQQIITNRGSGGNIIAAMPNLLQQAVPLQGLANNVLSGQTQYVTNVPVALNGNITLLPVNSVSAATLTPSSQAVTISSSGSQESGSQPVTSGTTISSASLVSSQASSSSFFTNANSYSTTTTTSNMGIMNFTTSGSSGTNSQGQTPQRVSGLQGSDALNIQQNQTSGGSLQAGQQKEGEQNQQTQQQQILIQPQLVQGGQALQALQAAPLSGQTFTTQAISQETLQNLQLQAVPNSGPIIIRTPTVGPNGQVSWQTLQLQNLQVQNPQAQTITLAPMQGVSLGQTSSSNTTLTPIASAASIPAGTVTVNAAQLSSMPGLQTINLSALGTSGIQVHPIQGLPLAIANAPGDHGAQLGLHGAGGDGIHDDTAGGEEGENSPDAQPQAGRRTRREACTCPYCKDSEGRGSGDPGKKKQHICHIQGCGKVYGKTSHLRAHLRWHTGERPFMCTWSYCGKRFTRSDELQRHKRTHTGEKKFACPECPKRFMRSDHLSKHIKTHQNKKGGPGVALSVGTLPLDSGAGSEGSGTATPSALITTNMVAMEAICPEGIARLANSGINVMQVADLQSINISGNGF

As a reminder, the AC50 is the concentration giving half of the maximal activity seen. On to `CCCCC=O`, for which the outcome in [1], in [3], in [4], in assay [5], in assay [6] and in assay [7] was inactive. Moreover, in [8], the molecule was classed as inactive. The AC50 in assay [2] was 27.2 µM (active).
For `Cc1cc(=O)oc2cc(O)ccc12`, the result in [1], in assay [4], in assay [5], in [6], in assay [7] and in assay [8] was inactive. For the same molecule, the result in assay [9] was inactive. Moreover, in assay [2], the concentration at half-maximal activity (AC50) is 8.35 µM (active) and 25.5 µM (active).
With `CCCC=O`, the call in assay [1], in [2], in [10], in assay [3], in assay [4] and in [5] was inactive. Also, the molecule was classed as inactive in assay [6], in assay [8] and in [9].
Turning to `CCCCCCCCCCCCCCCC(=O)OC`, the molecule was classed as inactive in assay [1], in [2], in assay [10], in [3], in assay [4] and in [5]. Moreover, the call in assay [6] and in assay [8] was inactive.
As to `O=C(C=C(O)C(F)(F)F)C(F)(F)F`, the outcome in assay [1], in [10], in [3], in assay [4], in assay [5] and in assay [6] was inactive. The molecule was called inactive in [8] and in [9]. Besides, the AC50 in assay [2] is 99 µM (active).
For the molecule `CCc1ccccc1O`, the molecule was classed as inactive in assay [1], in assay [10], in assay [3], in [4], in assay [5] and in [6]. Besides, the molecule was called inactive in assay [9]. Moreover, the AC50 in assay [2] was 10.8 µM (active).
`CC(C)[C@@H]1CC[C@@H](C)C[C@H]1O`: the result in [1], in assay [2], in assay [10], in assay [3], in assay [4] and in [5] was inactive. In addition, the result in assay [6], in [8] and in assay [9] was inactive.
With `CC1CCC(C(=O)O)CC1` (stereo not given), the outcome in assay [1], in [2], in [10], in assay [3], in assay [4] and in [5] was inactive. The molecule was classed as inactive in assay [6], in [8] and in assay [9].
For `CCCCCCCCCC=CCC1CC(=O)OC1=O` (stereo not given), the molecule was called inactive in [1], in assay [2], in assay [3], in assay [4], in assay [5] and in assay [7]. For the same molecule, the outcome in [9] was inactive. Also, the half-maximal activity concentration (AC50) in [6] was 67.9 µM (active).
Take `CS(=O)(=O)c1ccc([C@@H](CC2CCCC2)C(=O)Nc2cnccn2)cc1Cl`: the AC50 was 73.9 µM (active) in [1]; 1.91 µM (active) in assay [2]; 60.2 µM (active) in [3]; 170 µM (active) in [4]; 160 µM (active) in [5]; 136 µM (active) in assay [6]. Besides, the AC50 in assay [8] was 100 µM (active); in assay [9] it was 50.6 µM (active).
As for `CN(Cc1cnc2nc(N)nc(N)c2n1)c1ccc(C(=O)N[C@@H](CCC(=O)O)C(=O)O)cc1`, the call in assay [1], in assay [3], in assay [4], in assay [5], in assay [6] and in assay [7] was inactive. In addition, the call in assay [8] and in [9] was inactive. For the same molecule, in assay [2], the AC50 was 58.9 µM (active).
As for `C=COC(=O)C(C)(C)CCCCCC`, the result in assay [1], in assay [10], in assay [3], in assay [4], in assay [5] and in [6] was inactive. In addition, the molecule was called inactive in assay [9]. In [2], the AC50 is 27.9 µM (active).
`NCc1cccc(CN)c1`: the molecule was classed as inactive in assay [1], in [2], in [10], in [3], in [4] and in [5]. Besides, the result in assay [6], in [8] and in assay [9] was inactive.
As to `CC1CCC(CO)CC1` (stereo not given), the result in assay [1], in [2], in [3], in [4], in assay [5] and in assay [6] was inactive. The result in [7], in assay [8] and in assay [9] was inactive.
Take `C=CC(=O)OCCC(F)(F)C(F)(F)C(F)(F)C(F)(F)C(F)(F)C(F)(F)F`: the molecule was called inactive in assay [1], in [2], in [10], in assay [3], in assay [4] and in [5]. The call in [6] and in [9] was inactive.
In the case of `COc1cc(OC)nc(NC(=O)NS(=O)(=O)Nc2ccccc2C(=O)N(C)C)n1`, the molecule was classed as inactive in assay [1], in [2], in assay [10], in assay [3], in assay [4] and in [5]. For the same molecule, the molecule was called inactive in assay [6], in assay [8] and in [9].
Take `Cn1sccc1=O`: the AC50 is 159 µM (active) in assay [1]; 142 µM (active) in [2]; 154 µM (active) in [4]; 153 µM (active) in assay [5]; 161 µM (active) in assay [6]; 92.9 µM (active) in assay [9]. For the same molecule, the molecule was classed as inactive in [10], in assay [3] and in assay [8].
